Rab9 prom act: Rab9 promoter activation | Huh7 Rab9 promoter-luciferase reporter, luminescence, 24 h | Potency, µM (highest dose often 9.22 µM), for inactives: at the highest dose activation, negative = inhibition, usual class: activators | AID 485297 | actives 2.8% (n = 320,000); further: % of control where 0% means no effect; nearly all actives have a fitted effect of over 60% in size
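Luminescence from Amplite-detected luciferase (10 minutes, ambient) reports Rab9 promoter activation. Before that, stable Rab9-luciferase Huh7 cells (1500/well, reduced-serum OP-MEM I plus 10% FBS) were exposed to compound for 24 hours at 37C.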
Luc counter: blocks Kinase-Glo luciferase, a counter-screen artifact. Q27757. Kinase-Glo luciferase, ATP luminescence, 8 min. Potency, µM (doses to about 38.3 µM), for inactives: at the highest dose activity change, negative = inhibition, usual class: inhibitors. actives 0.28% (n = 200,000); further: on the % scale 0 is the no-effect control and ±100 the full control effect; nearly all actives have a fitted effect of over 60% in size
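Compounds were added to a substrate mix at pH 7.2 (50 mM imidazole, 10 uM ATP, within the enzyme's linear range), followed by Kinase-Glo detection reagent; luminescence was measured after 8 minutes at ambient temperature.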
SMN2 splice up: increases expression of the SMN2 splice variant. HEK293 SMN2-luciferase splicing reporter, luminescence, 30-36 h. Potency, µM (top dose mostly 46.1 µM), inactives show at the highest dose activity change, positive = activation, most hits filed as activators. actives 2.8% (n = 210,000). AID 1458; further: % of control where 0% means no effect; nearly all actives have a fitted effect of over 55% in size
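HEK293 cells carry an SMN2 minigene-luciferase reporter in which exon 7 inclusion puts luciferase in frame. Cells were seeded at 2000 cells/well, attached for 10-12 hours, then exposed to compounds for 30-36 hours at 37C before ONE-Glo luminescence.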
NPC1 promoter act: activators of NPC1 promoter; actives 2.4% (n = 320,000); Huh7 NPC1 promoter luciferase reporter, 24 h; Potency, µM (doses to about 9.22 µM), for inactives: top-dose activation, hits mostly activators; further: % of control where 0% means no effect; nearly all actives have a fitted effect of over 60% in size
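In 1536-well qHTS, Huh7 cells harboring an NPC1 promoter–luciferase construct received compound for 24 h; activation was quantified by luminescence following luciferase reagent addition.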
FLuc counter: firefly luciferase modulation, counter-screen for miR-21 project | purified FLuc, Km substrates, luminescence inhibition | Potency, µM (series often up to 57.5 µM), inactives show at the highest dose activity change, negative = inhibition, actives largely listed as inhibitors | actives 6.9% (n = 360,000) | AID 588342;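 further: plate controls were vehicle for no effect and reference inhibitor for full effect; nearly all actives have a fitted effect of over 55% in size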
Target sequence (P08659 whole entry, looked up): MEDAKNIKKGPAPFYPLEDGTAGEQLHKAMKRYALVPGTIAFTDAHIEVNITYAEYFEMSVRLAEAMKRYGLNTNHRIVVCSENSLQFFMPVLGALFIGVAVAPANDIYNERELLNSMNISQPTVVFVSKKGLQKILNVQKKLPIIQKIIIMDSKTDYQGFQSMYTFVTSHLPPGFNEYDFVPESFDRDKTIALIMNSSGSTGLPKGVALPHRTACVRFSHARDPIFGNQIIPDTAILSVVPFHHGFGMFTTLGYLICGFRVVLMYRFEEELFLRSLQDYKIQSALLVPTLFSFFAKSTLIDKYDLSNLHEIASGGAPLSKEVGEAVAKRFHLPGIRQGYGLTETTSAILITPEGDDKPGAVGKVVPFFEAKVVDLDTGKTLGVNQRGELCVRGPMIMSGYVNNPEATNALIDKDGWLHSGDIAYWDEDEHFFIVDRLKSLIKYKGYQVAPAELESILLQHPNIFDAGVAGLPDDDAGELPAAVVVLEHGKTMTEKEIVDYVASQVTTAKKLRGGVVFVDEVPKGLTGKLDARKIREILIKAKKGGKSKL
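Purified P. pyralis luciferase, 10 nM final, with Km-level 10 uM D-luciferin and 10 uM ATP in 50 mM Tris acetate pH 7.5, 10 mM Mg acetate, 0.01% Tween-20, 0.05% BSA; 6-point qHTS titration about 60 µM downward; luminescence read.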
ELG1 genotox: inducers of genotoxicity in HEK293T ELG1-luciferase cells; Potency, µM (series often up to 46 µM), for inactives: top-dose activity change, positive = activation, usual class: activators; HEK293T ELG1-luciferase reporter, luminescence, 16 h; AID 504466; actives 1.3% (n = 330,000); further: % of control where 0% means no effect; nearly all actives have a fitted effect of over 60% in size
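DMSO vehicle served as control against compound-treated ELG1-luciferase HEK293T cells; exposure lasted 16 hr at 37 °C and 5% CO2, followed by ONE-Glo luminescence detection after 30 min.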
* hit, by the source's call; ? = inconclusive; . = no result given; [ ] = remark or other dose. Hits are enriched below; roughly 7.5% of the tested compounds scored in any of these assays. The call rests on the fitted dose curve; in most records, active means well fitted curve in the direction sought with a large enough effect; inconclusive means small, poorly fitted or top-dose-only effect, or another doubt; inactive means no such curve, though single readings can be large; an effect the other way counts as inactive or inconclusive. Potency means the concentration at half of the fitted maximal effect.

SMILES	Rab9 prom act	Luc counter	SMN2 splice up	NPC1 promoter act	FLuc counter	ELG1 genotox
O=C(Cc1ccccc1)c1nc2ccccc2s1	2.8µM*	-13%	4µM*	2.5µM*	11µM*	?
O=C(Nc1ccc2c(c1)OCO2)c1cc(-c2cccc(O)c2)on1	-2%	.	.	7%	2.1µM*	10%
CCOc1ccccc1Nc1nc(-c2sc(NC(=O)c3ccco3)nc2C)cs1	3%	-5%	-38%	-7%	-13%	-10%
COc1ccccc1C(=O)NC(=O)COC(=O)C1CCC1	0%	.	.	-3%	8.5µM*	-4%
Cc1cc(=O)oc2cc(NC(=O)c3cccc(S(=O)(=O)N(C)C)c3)ccc12	0.89µM*	.	.	1.3µM*	?	?
O=c1[nH]c2ccccc2nc1Cc1ccccc1	5%	-2%	2%	1%	0%	0%
O=C(COc1ccc(Cl)cc1Cl)NC(=O)N1CCOCC1	-5%	-1%	20%	-5%	21µM*	5%
COc1cc(CN2CCNC(=O)C2CC(=O)NC2CCCC2)cc(OC)c1 (stereo unspecified)	2%	.	.	3%	0%	0%
CC(=O)c1sc(NC(=O)c2ccccc2)nc1-c1ccccc1	1µM*	-8%	13µM*	2µM*	9.5µM*	?
Cc1ccc(S(=O)(=O)/C=C\C#N)cc1	.	-1%	.	.	.	.
COCC(=O)Nc1nnc(-c2ccc(C(C)(C)C)cc2)s1	0.56µM*	1%	8.9µM*	1.1µM*	1.9µM*	3.7µM*
CCOC(=O)c1sc(NC(=O)C(C)(C)C)cc1C	3.2µM*	3%	10µM*	2.8µM*	12µM*	18µM*
COc1ccccc1NS(=O)(=O)c1cccc(C(=O)N/N=C(\C)c2ccc3c(c2)OCCO3)c1	1%	-3%	-9%	-1%	15µM*	0%
O=C(CSc1nnc(-c2cccs2)o1)N1CCOCC1	0%	-4%	-1%	-1%	0%	4%
O=C(NC(=S)Nc1ccc(NC(=O)c2ccccc2)cc1)c1ccc(F)cc1	2%	.	.	20%	1%	10%
CC(C)(C)c1ccc(S(=O)(=O)c2cnc(SCC(=O)Nc3ccc4c(c3)OCCO4)[nH]c2=O)cc1	.	.	5%	.	11µM*	.
COc1ccc2nc(NC(=O)c3ccc(NS(=O)(=O)c4cccs4)cc3)sc2c1	-2%	-1%	-12%	3%	4.8µM*	-2%
CCN(CC)C(=O)c1[nH]cnc1C(=O)Nc1ccc(Cl)cc1	-5%	.	.	-4%	2%	1%
CCOc1ccc(N/C(C)=C\C(=O)c2ccc3c(c2)OCCO3)cc1	1.1µM*	2%	.	2.5µM*	3.8µM*	12%
Cc1ccc(-c2csc(N/N=C/c3ccco3)n2)cc1	?	-1%	26%	?	9.5µM*	15%
CCN(CC(=O)Nc1c(F)cccc1F)C(=O)c1cc2ccccc2oc1=O	-4%	.	.	-2%	-10%	26%
O=C(CS(=O)(=O)c1cccc2nsnc12)Nc1ccccc1Cl	.	.	.	.	-1%	.
CN1CCN(c2nc3ccccn3c(=O)c2C=C(C#N)C#N)CC1	-2%[1.84 µM]	.	.	2%	6%	-3%
CCCn1c(SCc2nc3ccccc3s2)n[nH]c1=O	3.5µM*	-13%	?	20%	5.4µM*	18µM*
CCC(=O)N1CCN(c2nc(-c3ccc(Cl)cc3)cs2)CC1	1%	2%	-42%	2%	27µM*	4%
SMILES	Rab9 prom act	Luc counter	SMN2 splice up	NPC1 promoter act	FLuc counter	ELG1 genotox
O=C(NCc1ccc(-c2nc3ccccc3s2)cc1)c1cc2ccccc2o1	2%	.	.	1%	?	12%
CCOC(=O)c1c(C)[nH]c(N=Nc2ccc(C)cc2C)c1C	0.25µM*	2%	11%	?	15µM*	?
CN(Cc1ccccc1)C(=O)c1ccc(NC(=O)Cc2cccc(NC(=O)C3CCN(C(=O)C4CCCC4)CC3)c2)cc1	-6%	.	.	1%	-19%	-3%
COC(=O)c1ccc(N2NC(=O)/C(=C/c3ccc(OC)c(OC)c3)C2=O)cc1	-2%	.	.	1%	?	0%
O=C(NNC(=O)c1ccc(Cl)cc1Cl)c1csc(-c2cccnc2)n1	17%	.	.	25%	5.4µM*	3%
O=C(O)/C=C/C(=O)Nc1ccc(-c2ccccc2)cc1	28%	1%	21%	16%	6.7µM*	14%
COc1ccc2oc(C(=O)Nc3ccc(C)cn3)c(C)c2c1	3.2µM*	.	.	2.5µM*	1.9µM*	5.8µM*
N=C1C(c2ccccc2)=C(O)CN1c1cccc(S(=O)(=O)NCc2ccco2)c1	-3%	.	.	-4%	3%	0%
O=C(NCCc1ccccc1)c1cnc2sccn2c1=O	3.5µM*	1%	13µM*	?	17µM*	?
O=C(CSc1n[nH]c(=O)n1C1CC1)c1ccc2c(c1)OCCO2	?	.	.	?	13µM*	15%
CCC(C)C(NC(N)=O)C(=O)Nc1ccc(C(=O)OC)cc1 (stereo unspecified)	18%	1%	8%	-5%	-4%	-4%
Cc1cc([N+](=O)[O-])ccc1NC(=O)c1cncc(Br)c1	1%	2%	-4%	-3%	2%	-5%
CCOc1ccc(CN2CCN(Cc3cccn3-c3ncccn3)CC2CCO)cc1 (stereo unspecified)	-1%	3%	.	-5%	-1%	1%
CCCCC(=O)Nc1nc2ccc(C(=O)OC)cc2s1	2.2µM*	-2%	?	?	?	?
COc1ccc(C)cc1NC(=O)C1CCCN(S(=O)(=O)c2cccc3cccnc23)C1 (stereo unspecified)	0%	.	.	-7%	6%	-6%
O=C(Nc1nnc(-c2ccccc2)s1)c1ccccc1F	1.1µM*	.	.	2.5µM*	11µM*	?
CCN(c1ccc(NC(=O)CN2C(=O)NC3(CCOc4ccccc43)C2=O)cc1)C(C)C (stereo unspecified)	-2%	22%	-9%	-3%	17µM*	1%
CCS(=O)(=O)NCc1cn2c(C)csc2n1	-4%	-5%	2%	5%	-1%	3%
O=C1OC(c2ccccc2)=N/C1=C\C=C\c1ccco1	1%	-4%	.	-2%	4.8µM*	-1%
Cc1ccc2oc(-c3ccccc3)nc2c1	3.2µM*	?	?	1.1µM*	0.6µM*	?
Cc1ccc(NC(=O)Nc2cnccn2)cc1C	?	.	.	20%	21µM*	8%

Assay outcomes as filed in PubChem BioAssay.
